Assay outcomes (PubChem BioAssay)
CYP2C9 activ: activators of human CYP2C9; recombinant CYP2C9, luciferin-H conversion, luminescence; hits give high values; factor 1 = untreated enzyme, 0 = blocked; P11712; 96,000 tested, 1.4% active; activation factor at 5 µM;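 active = activation factor of 2 or more for CYP2C9 at a 5 µM dose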
CYP2C9 inhib: human CYP2C9 inhibition; P11712; CYP2C9 Supersomes, luciferin-H conversion, luminescence; inhibition, % at 5 µM; 96,000 tested, 20% active; AID 777;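 active = blocking of liver enzyme CYP2C9 beyond about 50% at 5 µM, limit read from the data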
CYP2C19 activ: activators of human cytochrome P450 2C19. activation factor at 5 µM. P33261. recombinant CYP2C19, luciferin-H EGE luminescence; hits give high values; 0 = fully inhibited enzyme, 1 = untreated enzyme. 96,000 tested, under 10 active;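 active = activation factor of at least 2 at 5 µM in the primary screen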
CYP2C19 inhib: blocks human cytochrome P450 2C19; inhibition, % at 5 µM; CYP2C19 Supersomes, luciferin-H EGE luminescence, 30 min; 96,000 tested, 21% active;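 active = CYP2C19 inhibition above a set limit at 5 µM in the primary screen, cut at about 50% in these data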
D1 allo mod: D1 dopamine receptor (human) allosteric modulation; P21728; HEK293 D1, CRE-luciferase, dopamine EC30 potentiation; actives deviate in either direction; B-score at 10 µM; 58,000 tested, 5.9% active; AID 641;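 active = luminescence count or its row- and column-corrected plate score outside the 99.7% band of the plate's sample wells, on either side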
DAT uptake mod: changed human dopamine transporter uptake under cocaine IC80; Q01959; LLC-PK1 hDAT cells, [14C]-dopamine uptake with cocaine IC80; actives deviate in either direction; B-score at 10 µM; 110,000 tested, 1.3% active;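 active = Z score or B-score, a plate-position-corrected score, falls beyond the plate's 99.7% confidence bounds, in either direction; inactive = both scores lie inside the 99.7% bounds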
Target sequence (Q01959 whole entry, looked up): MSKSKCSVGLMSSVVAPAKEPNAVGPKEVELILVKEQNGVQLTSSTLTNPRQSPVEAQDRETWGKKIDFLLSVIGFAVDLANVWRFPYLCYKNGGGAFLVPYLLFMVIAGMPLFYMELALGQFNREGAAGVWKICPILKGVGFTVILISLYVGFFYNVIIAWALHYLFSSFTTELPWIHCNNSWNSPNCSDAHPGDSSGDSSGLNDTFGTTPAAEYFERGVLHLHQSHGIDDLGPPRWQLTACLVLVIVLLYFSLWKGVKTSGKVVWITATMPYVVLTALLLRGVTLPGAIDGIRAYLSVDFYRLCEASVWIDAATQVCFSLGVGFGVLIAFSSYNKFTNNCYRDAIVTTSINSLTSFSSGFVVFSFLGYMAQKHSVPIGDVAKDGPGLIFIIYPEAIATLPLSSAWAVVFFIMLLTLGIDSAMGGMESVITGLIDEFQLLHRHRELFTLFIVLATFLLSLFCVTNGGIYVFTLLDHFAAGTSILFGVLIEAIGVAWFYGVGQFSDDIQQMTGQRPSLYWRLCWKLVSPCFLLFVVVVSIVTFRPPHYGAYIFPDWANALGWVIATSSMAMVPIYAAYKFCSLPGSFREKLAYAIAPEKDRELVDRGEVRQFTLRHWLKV
Large screens that a line does not name were inactive. Compounds with a hit are over-represented: about 28% of the library has one in this group of screens.

CCOC(=O)C(NC(C)=O)(Nc1ccc(S(=O)(=O)Nc2onc(C)c2C)cc1)C(F)(F)F (stereo not given)	D1 allo mod -6.95
O=C1CC(c2ccccc2)CN1S(=O)(=O)c1ccccc1 (stereo not given)	CYP2C9 activ 2.5, CYP2C19 inhib 99 (no result: D1 allo mod)
NC(=O)/C=C\C(=O)Nc1cccc(C(F)(F)F)c1	none (no result: D1 allo mod)
COc1ccccc1CC(=O)Nc1ccccc1O	CYP2C9 activ 3.5, CYP2C19 inhib 62 (no result: D1 allo mod)
Cc1cc(C(=O)NCCCN2CC(C)CC(C)C2)n(-c2ccccc2)n1 (stereo not given)	none (no result: D1 allo mod)
COc1cc(C(C)=O)ccc1OC(=O)C(C)N1C(=O)c2ccccc2C1=O (stereo not given)	CYP2C9 inhib 54
CC(C)Cn1c(-c2nn(C)cc2Cl)n[nH]c1=S	CYP2C19 inhib 57 (no result: D1 allo mod)
CC(=O)c1c(C)nc2ccc(Br)cc2c1C(=O)O	none
Cc1nc2sc3c(c2c2nnc(SCC(=O)NCc4ccco4)n12)CCCC3	CYP2C9 inhib 72, CYP2C19 inhib 98
CC1Cc2ccccc2N1C(=O)CCn1c(=O)sc2ccccc21 (stereo not given)	none (no result: CYP2C9 activ, CYP2C9 inhib, CYP2C19 activ, CYP2C19 inhib)
Cc1cc2nc(SCCN3CCCC3)[nH]c2cc1C	DAT uptake mod -7.8 (no result: D1 allo mod)
CN1CC(=O)NC1=NC(=O)c1ccc(Cl)c(S(=O)(=O)N2CCCCCC2)c1	none
Nc1ccc(-n2ccnc2)cc1	CYP2C9 inhib 52, CYP2C19 inhib 58
O=C(CN(CCc1ccccc1)C(=O)CNS(=O)(=O)c1ccc(F)cc1)NCC1CCCO1 (stereo not given)	none
Cc1cc(OC(C)C(=O)N/N=C/CC(C)c2ccccc2)ccc1Cl (stereo not given)	CYP2C19 inhib 74 (no result: D1 allo mod)
Cn1nnnc1SCC(=O)Nc1cc(C(=O)O)cc(C(=O)O)c1	none (no result: D1 allo mod)
COC(=O)C1CCN(C(=O)COc2ccc(Cl)cc2)CC1	CYP2C19 inhib 86
N#CC1C(C#N)N2CCCN2C1c1ccc(Cl)cc1 (stereo not given)	none (no result: CYP2C9 activ, CYP2C9 inhib, CYP2C19 activ, CYP2C19 inhib, D1 allo mod)
CC(C)OC(=O)c1cc2c(ccn2C)n1CC(=O)N1CCC(Cc2ccccc2)CC1	DAT uptake mod 2.2 (no result: D1 allo mod)
Cc1nnc(NC(=O)Cn2cnc3c2c(=O)n(C)c(=O)n3C)s1	none (no result: CYP2C9 activ, CYP2C9 inhib, CYP2C19 activ, CYP2C19 inhib, D1 allo mod)
O=C(NCc1ccc(F)cc1)c1cnc(-c2ccccn2)nc1C(F)(F)F	none (no result: D1 allo mod)
Cc1ccc(NC(=O)COc2ccc(-n3cnnn3)cc2)cc1C	none (no result: CYP2C9 activ, CYP2C9 inhib, CYP2C19 activ, CYP2C19 inhib, D1 allo mod)
CC(C)CCOc1ccc(C(=O)CCNC(C)C(=O)O)cc1 (stereo not given)	none
Cc1ccn2c(C(=O)c3ccc(Cl)cc3)cnc2c1	CYP2C9 inhib 75.0, CYP2C19 inhib 79.4 (no result: D1 allo mod)
CCn1c(SCC(=O)OCc2ccccc2)nnc1-c1ccco1	none
O=C(CCc1ccccc1)Nc1cc(Cl)ccc1O	CYP2C9 inhib 88, CYP2C19 inhib 99
O=C(NCC(F)(F)F)Nc1cccnc1	none (no result: CYP2C9 activ, CYP2C9 inhib, CYP2C19 activ, CYP2C19 inhib)
O=c1[nH]cnc2c1cnn2Cc1ccccc1	none (no result: D1 allo mod)
COc1ccc(C#Cc2c(-c3ccsc3)oc3ccc(-c4cc(OC)c(OC)c(OC)c4)cc23)cc1	none (no result: CYP2C9 activ, CYP2C9 inhib, CYP2C19 activ, CYP2C19 inhib, D1 allo mod)
c1ccc(CNCc2ccc3c(c2)OCO3)nc1	none (no result: CYP2C9 activ, CYP2C9 inhib, CYP2C19 activ, CYP2C19 inhib, D1 allo mod)
COc1cccc(-c2ccc(=O)n(CC(=O)Nc3ccc(C(=O)N4CCCC4)cc3)n2)c1	CYP2C19 inhib 55, DAT uptake mod 2.9 (no result: D1 allo mod)
Cc1nc(C(F)(F)F)nc(Nc2ccc(Br)cc2)c1C#N	CYP2C19 inhib 64 (no result: D1 allo mod)
CC1CCc2nc3ccc(S(=O)(=O)N4CCC(C(=O)NC5CCCC5)CC4)cc3c(C(=O)O)c2C1 (stereo not given)	CYP2C9 inhib 59.8 (no result: D1 allo mod)
O=C(O)C1C2C=CC3(CN(C/C=C/c4ccccc4)C(=O)C13)O2 (stereo not given)	none
O=S(=O)(Cc1cc(Oc2ccccc2)nc(-c2ccccc2)n1)c1ccccc1	CYP2C9 inhib 61, CYP2C19 inhib 59 (no result: D1 allo mod)
O=C(CSc1nnc(-c2ccco2)n1Cc1ccco1)Nc1ccccc1	CYP2C9 inhib 64 (no result: D1 allo mod)
CCc1c(C#N)c(N)nc(SCC(=O)OCc2ccccc2)c1C#N	none
Nc1cccc(-c2nc3ccccc3s2)c1	none (no result: D1 allo mod)
CCOC(=O)c1ccc(NC(=O)COc2ccc(S(=O)(=O)NC(C)C)cc2)cc1	none
CCN(CC)CCNC(=O)c1ccccn1	none
COc1ccc(-c2nnc(SCC(=O)Nc3ccc(C)cc3)n2C)cc1	none
CC(NC(=O)CSc1nnc(-c2cccc(S(=O)(=O)N3CCCCC3)c2)o1)C12CC3CC(CC(C3)C1)C2 (stereo not given)	CYP2C9 inhib 91, CYP2C19 inhib 68 (no result: D1 allo mod)
Cn1c(=O)n(Cc2ccccc2)c(=O)c2c1nc1n2CCCN1CCc1ccccc1	CYP2C19 inhib 58 (no result: D1 allo mod)
O=C(COc1cnc2ccccc2n1)NCCC1=CCCCC1	CYP2C19 inhib 55
